In the library only some 2.4% were active in any assay of this set; here they are far more common.
D2 ag-1 – agonists of human D2 dopamine receptor (beta-arrestin) | activation, % (no concentration beside the values) | P14416 | DiscoveRx PathHunter D2 beta-arrestin, luminescence, 90 min; 100% = 57 uM dopamine signal | AID 624465 | 360,000 tested, 0.084% active; in the data active = activation above about 40%
Target sequence (P14416 whole entry, looked up): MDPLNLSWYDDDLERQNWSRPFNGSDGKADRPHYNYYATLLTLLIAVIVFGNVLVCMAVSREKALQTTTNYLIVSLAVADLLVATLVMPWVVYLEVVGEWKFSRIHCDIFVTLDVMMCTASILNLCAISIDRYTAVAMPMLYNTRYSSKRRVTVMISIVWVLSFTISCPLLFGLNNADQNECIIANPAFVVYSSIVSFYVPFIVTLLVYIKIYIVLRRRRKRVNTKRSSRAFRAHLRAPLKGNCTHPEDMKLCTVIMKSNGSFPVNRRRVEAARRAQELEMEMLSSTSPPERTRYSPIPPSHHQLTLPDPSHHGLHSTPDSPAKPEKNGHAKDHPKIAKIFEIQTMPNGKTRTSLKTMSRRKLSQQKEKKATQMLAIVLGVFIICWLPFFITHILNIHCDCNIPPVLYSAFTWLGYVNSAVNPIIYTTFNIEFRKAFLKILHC
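DiscoveRx PathHunter D2 beta-arrestin cells (2,100/well) attached overnight, then compound-stimulated 90 min at 37 C in HBSS/10 mM HEPES/0.1% Tween-20 buffer; beta-galactosidase complementation read by luminescence after 1 h at ambient temperature. Dopamine 57 uM final (EC100) as control.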
D2 PAM-1 – potentiates the human D2 dopamine receptor allosterically | P14416 | DiscoveRx D2 beta-arrestin cells, luminescence, 90 min; 100% = 57 uM dopamine signal | potentiation, % (test concentration not listed) | 360,000 tested, 0.23% active | AID 624464; in the data active = potentiation above about 50%
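PathHunter beta-arrestin assay in DiscoveRx D2 cells. Compounds were added with an EC20 of dopamine (50 nM final) for 90 min at 37 deg C. Luminescence was read 1 h after detection reagent, with 57 uM dopamine as the EC100 control.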
D2 PAM-2 – positive allosteric modulators of human D2 dopamine receptor; 340,000 tested, 0.34% active; AID 485347; HEK293 T-REx D2, calcium flux, EC20 dopamine potentiation; potentiation, % at 10 µM;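 active = potentiation over 3 SD above the plate norm, cut at about 30% in these data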; note: 0% is about no effect
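Cells plated with tetracycline inducer and held overnight at 30 C; calcium dye loaded 30–90 min at room temperature; baseline taken, compound added and read 180 s; EC20 dopamine then added and read 180 s.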
D2 antagonist – D2 dopamine receptor (human) antagonism | P14416 | HEK293 TREx D2 cells, calcium flux, dopamine EC80 | inhibition, % at 10 µM | 340,000 tested, 2% active; in the data active = inhibition above about 30%; inactive = below that, where a call was filed; note: 0% is about no effect
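Measurement of antagonist activity uses fluorescent calcium dye in inducible HEK293 T-REx D2 cells: 10 s baseline, compound addition with 180 s read, EC80 dopamine addition with a further 180 s read.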
D2 ag-2 – D2 dopamine receptor (human) agonism; 340,000 tested, 0.53% active; AID 485358; HEK293 T-REx D2 cells, calcium flux agonist mode; activation, % at 2 µM; P14416;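 active = activation over 3 SD above normal in the single-dose calcium agonist read, cut at about 30% in these data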; note: 0% is about no effect
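Tetracycline-induced HEK293 Trex cells with D2 receptor force-coupled to calcium signaling, plated overnight at 30 C and loaded with no-wash calcium dye. Calcium flux read kinetically for 180 s after compound addition; responses flag agonists.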
* hit, by the source's call; x = no result shown.

SMILES | D2 ag-1 | D2 PAM-1 | D2 PAM-2 | D2 antagonist | D2 ag-2
COc1cccc(NC(=O)CSc2nc3ccc(NC(=O)c4cccs4)cc3s2)c1 | x | x | -3 | x | -1
Cc1ccc(C)c(Cn2c3ccccc3c3cnn(CC(=O)NC4CCC(C)CC4)c(=O)c32)c1 (centres undefined) | x | x | 24 | x | -1
Cc1cccc(C)c1NC(=S)N/N=C/c1ccc(C(=O)O)cc1 | -1 | 1 | -1 | 36* | 0
CCC1=C(c2ccc(C)cc2)S(=O)(=O)N=C1N1CCC(C(=O)NCc2ccc(N(C)C)cc2)CC1 | x | x | -1 | x | 0
CC(=O)CC(C)(C)Nc1nc2cc([N+](=O)[O-])ccc2o1 | -4 | -12 | -15 | -8 | 0
O=C(N/N=C/c1cccc([N+](=O)[O-])c1)c1cc2ccccc2o1 | -5 | -27 | -20 | 33* | -1
Cc1c(Cl)ccc2c(C(=O)O)cc(-c3ccccc3)nc12 | -5 | -5 | -14 | 52* | -2
Cc1ccc(Nc2nnc(C)c(=O)[nH]2)cc1 | 4 | -5 | -4 | 43* | -3
Cc1[nH]n2c(=O)cc(Cc3ccccc3)nc2c1C#N | -3 | -1 | 1 | 42* | 1
CCCN(CCC)CCCNC(=O)c1ccc2c(c1)N(CC)C(=O)c1ccccc1S2=O (centres undefined) | -1 | -6 | -22 | 107* | 0
O=C(Nc1ccccc1)c1ccc(CN2CCc3ccccc3C2)cc1 | 1 | -12 | x | 54* | -1
Cc1cccc(NC(=O)Cn2nc3c4ccccc4n(Cc4ccccc4)cc-3c2=O)c1 | x | x | 1 | x | 0
O=S(=O)(/C=C/c1ccccc1)N1CCN(c2ccccc2)CC1 | 1 | -1 | -7 | -1 | 0
CCOC(=O)C1CCN(C(=O)Cn2ncc3c4ccccc4n(Cc4ccccc4)c3c2=O)CC1 | x | x | x | x | 0
NC(CC(=O)NC(c1ccccc1)(c1ccccc1)c1ccccc1)C(=O)O (centres undefined) | -5 | -5 | 37* | -3 | 1
Cc1ccc(C(=O)Sc2cccccc2=O)cc1 | -7 | -15 | 7 | 37* | 4
Cc1nn(CC(=O)NC2CC2)c(=O)c2cc3ccccc3n12 | x | x | 4 | x | 0
CSc1cccc(NC(=O)C2CCN(S(=O)(=O)c3ccc4c(c3)CCCN4C(=O)C3CCC3)CC2)c1 | x | x | -8 | x | 1
COc1ccccc1-n1ncc2c(=O)[nH]c(SCC(=O)Nc3ccc(Cl)cc3)nc21 | x | x | 0 | x | 0
O=C(COc1ccccc1Cl)Nc1cnn(Cc2ccccc2)c1 | 1 | -13 | -3 | -14 | -1
O=C(Nc1ccc(F)c(F)c1)c1ccc(=O)n(Cc2ccc(F)cc2)c1 | x | x | -2 | x | -1
Cc1nn(CC(C)C)c(=S)[nH]c1=O | -4 | -15 | 14 | 32* | 0
CCCOc1ccc(C2C(=O)N(C3CCCCCC3)CC(=O)N2CCC)cc1OC (centres undefined) | x | x | -15 | x | 1
O=C(c1cccs1)N1CCN=C1SCc1ccccc1F | -1 | -4 | -21 | -8 | 33*
O=C(CCCCCn1c(=O)[nH]c2ccsc2c1=O)N1CCN(C2CCCCC2)CC1 | -2 | -1 | -5 | 53* | 10
SMILES | D2 ag-1 | D2 PAM-1 | D2 PAM-2 | D2 antagonist | D2 ag-2
CC(C)(C)SCCNC(=O)CN(c1ccccc1)S(=O)(=O)c1ccc(F)cc1 | -3 | -1 | -4 | 32* | 1
COC(=O)c1ccc(C)c(NC(=O)c2ccc(CN3CCc4ccccc4C3)cc2)c1 | -8 | -26 | -29 | 78* | 22
O=C(CC1S/C(=N/N=C/c2cccs2)NC1=O)Nc1ccc(Cl)cc1 (centres undefined) | -3 | 4 | 11 | 44* | 1
COc1cc(C(=O)NCCC2=CCCCC2)ccc1OCc1c(C)noc1C | -8 | -3 | -10 | 32* | 0
COc1ccc(Cl)cc1C(=O)NCCS(=O)(=O)N1CCN(c2ccccc2OC)CC1 | x | x | -11 | x | x
O=c1cc(-c2c(F)c(F)c(F)c(F)c2F)oc2ccccc12 | -3 | -18 | 18 | -9 | 0
CCC(NC(=O)C1CCC1)c1ccc(C)cc1 (centres undefined) | -2 | -8 | -9 | 37* | 1
COc1ccc(CCNC(=O)c2ccc3c(c2)OCCO3)cc1 | 1 | -3 | 1 | 0 | 2

Screens (PubChem BioAssay)
